T1: BTN1A1 285-479 SPRY (domain begin residue: 285, domain end residue: 479), Q13410
T1 chain: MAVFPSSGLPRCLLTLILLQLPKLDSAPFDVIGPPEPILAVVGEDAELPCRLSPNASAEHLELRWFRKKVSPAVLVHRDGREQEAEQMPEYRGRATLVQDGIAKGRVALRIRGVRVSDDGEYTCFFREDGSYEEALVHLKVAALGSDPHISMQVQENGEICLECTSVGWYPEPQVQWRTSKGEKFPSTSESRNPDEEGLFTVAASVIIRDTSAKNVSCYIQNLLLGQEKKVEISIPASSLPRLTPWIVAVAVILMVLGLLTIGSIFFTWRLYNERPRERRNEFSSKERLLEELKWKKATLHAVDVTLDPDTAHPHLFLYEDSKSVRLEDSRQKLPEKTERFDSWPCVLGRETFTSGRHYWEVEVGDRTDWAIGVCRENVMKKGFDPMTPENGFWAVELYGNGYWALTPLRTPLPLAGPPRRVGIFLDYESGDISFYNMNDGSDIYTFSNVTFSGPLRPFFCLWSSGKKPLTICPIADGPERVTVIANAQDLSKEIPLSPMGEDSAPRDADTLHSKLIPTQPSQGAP

T2: ARFGEF2 639-829 Sec7 (domain begin residue: 639, domain end residue: 829), Q9Y6D5
T2 chain: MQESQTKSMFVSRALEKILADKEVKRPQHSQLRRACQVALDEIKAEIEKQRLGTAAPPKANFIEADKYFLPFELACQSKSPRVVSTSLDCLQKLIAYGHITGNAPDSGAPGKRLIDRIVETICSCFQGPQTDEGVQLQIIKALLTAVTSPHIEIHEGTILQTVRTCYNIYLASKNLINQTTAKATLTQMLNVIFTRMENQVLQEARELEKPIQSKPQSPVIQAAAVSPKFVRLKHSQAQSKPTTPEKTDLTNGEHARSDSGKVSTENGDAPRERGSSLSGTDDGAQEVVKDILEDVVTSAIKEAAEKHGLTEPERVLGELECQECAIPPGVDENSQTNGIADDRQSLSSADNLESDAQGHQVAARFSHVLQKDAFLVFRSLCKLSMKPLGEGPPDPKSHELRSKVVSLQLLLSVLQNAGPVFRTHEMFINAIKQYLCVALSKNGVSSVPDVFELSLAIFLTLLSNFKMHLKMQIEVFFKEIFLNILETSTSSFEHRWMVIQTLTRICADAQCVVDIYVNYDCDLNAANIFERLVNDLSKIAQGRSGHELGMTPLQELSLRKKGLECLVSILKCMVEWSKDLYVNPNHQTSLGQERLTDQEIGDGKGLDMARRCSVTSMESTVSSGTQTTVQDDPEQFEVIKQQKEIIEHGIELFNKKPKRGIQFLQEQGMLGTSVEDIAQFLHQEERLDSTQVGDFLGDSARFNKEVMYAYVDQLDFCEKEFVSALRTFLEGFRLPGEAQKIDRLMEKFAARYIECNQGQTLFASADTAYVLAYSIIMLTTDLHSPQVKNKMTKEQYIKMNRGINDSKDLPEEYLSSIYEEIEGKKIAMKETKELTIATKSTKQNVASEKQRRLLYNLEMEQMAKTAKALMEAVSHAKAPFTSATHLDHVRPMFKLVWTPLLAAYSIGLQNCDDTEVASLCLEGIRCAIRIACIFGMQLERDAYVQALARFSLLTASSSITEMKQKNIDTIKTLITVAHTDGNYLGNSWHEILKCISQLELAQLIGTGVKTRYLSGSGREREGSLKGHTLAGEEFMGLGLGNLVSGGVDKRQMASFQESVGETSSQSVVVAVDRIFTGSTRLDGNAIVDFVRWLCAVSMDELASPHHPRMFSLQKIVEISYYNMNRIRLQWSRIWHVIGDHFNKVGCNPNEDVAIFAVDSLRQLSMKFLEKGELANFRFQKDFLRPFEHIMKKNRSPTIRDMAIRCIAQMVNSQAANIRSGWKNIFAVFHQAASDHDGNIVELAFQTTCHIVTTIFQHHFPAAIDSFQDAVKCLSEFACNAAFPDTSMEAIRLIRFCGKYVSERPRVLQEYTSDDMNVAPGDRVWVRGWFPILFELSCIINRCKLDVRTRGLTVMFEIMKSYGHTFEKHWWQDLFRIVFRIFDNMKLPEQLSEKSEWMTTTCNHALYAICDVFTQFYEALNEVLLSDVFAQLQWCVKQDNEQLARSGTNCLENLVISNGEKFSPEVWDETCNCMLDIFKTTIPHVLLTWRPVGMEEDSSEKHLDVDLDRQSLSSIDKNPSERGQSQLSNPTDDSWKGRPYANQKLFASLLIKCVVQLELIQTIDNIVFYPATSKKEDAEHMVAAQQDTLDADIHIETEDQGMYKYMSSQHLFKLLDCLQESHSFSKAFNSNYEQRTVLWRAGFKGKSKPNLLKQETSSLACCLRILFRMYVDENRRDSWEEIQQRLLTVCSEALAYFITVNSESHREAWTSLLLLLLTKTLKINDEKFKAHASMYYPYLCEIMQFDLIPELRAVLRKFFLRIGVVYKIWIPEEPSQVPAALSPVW

T3: CAPNS1 1-268 EF-hand_8+EF-hand_5 (domain begin residue: 1, domain end residue: 268), P04632
T3 chain: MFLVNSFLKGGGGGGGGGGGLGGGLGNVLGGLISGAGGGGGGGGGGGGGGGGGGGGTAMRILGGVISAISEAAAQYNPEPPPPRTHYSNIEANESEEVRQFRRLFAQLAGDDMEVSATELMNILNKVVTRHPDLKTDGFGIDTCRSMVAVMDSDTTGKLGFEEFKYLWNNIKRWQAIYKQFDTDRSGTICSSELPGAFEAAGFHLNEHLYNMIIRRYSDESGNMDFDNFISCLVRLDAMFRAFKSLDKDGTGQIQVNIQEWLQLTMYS

T4: CAPN2 513-700 EF-hand_8 (domain begin residue: 513, domain end residue: 700), P17655
T4 chain: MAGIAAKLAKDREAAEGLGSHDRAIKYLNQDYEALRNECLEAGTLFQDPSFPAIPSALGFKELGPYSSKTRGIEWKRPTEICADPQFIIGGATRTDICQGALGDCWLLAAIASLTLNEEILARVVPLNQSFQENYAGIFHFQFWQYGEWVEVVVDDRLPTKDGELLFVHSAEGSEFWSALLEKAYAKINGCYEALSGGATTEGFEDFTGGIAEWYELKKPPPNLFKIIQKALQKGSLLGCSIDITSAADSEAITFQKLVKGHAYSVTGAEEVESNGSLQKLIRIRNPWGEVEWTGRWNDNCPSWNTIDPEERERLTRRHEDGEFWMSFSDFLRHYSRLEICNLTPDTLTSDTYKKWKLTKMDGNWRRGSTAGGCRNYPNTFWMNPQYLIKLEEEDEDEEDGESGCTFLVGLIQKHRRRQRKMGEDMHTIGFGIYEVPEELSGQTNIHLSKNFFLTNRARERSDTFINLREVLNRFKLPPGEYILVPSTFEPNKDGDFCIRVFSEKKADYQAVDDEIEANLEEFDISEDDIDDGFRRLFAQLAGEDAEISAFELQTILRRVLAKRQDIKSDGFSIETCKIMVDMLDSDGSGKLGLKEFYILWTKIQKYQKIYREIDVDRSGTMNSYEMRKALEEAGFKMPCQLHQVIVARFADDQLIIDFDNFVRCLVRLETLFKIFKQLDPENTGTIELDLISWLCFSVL

T5: ALDOA 1-364 Glycolytic (domain begin residue: 1, domain end residue: 364), P04075
T5 chain: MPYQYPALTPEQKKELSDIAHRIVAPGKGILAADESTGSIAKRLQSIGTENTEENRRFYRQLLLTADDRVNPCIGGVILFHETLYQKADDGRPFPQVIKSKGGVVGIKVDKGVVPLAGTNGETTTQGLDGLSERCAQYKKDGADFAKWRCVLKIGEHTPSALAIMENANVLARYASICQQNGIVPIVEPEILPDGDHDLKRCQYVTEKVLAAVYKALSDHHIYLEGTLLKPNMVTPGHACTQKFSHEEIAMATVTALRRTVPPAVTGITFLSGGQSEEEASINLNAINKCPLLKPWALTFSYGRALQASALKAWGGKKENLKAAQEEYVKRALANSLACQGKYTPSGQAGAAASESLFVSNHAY


Target: T1, BTN1A1 285-479 SPRY (domain begin …
Assay: phage ELISA signal ratio (GST-PRM binding over GST background); higher = stronger binding of peptide-phage to the PRM
Procedure: (§1)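 Phage-displayed random hexadecapeptides (Cys-free, flanked by invariant Gly linkers, fused to the M13 P8 major coat protein) were selected over 5 rounds against GST-fused human PRM domains. Individual clones from rounds 4-5 were tested by phage ELISA, and positive clones binding the target but not GST were sequenced. Values are the ELISA signal ratio of target over background (GST); the background signal is given separately.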

How did the “phage ELISA signal ratio” value turn out when PKTGEPWHPWIPHWLA was run?
The value was 8.34.

Target: T2, ARFGEF2 639-829 Sec7 (domain begin …
Assay: as above
Procedure: as §1

QITMQQYVELWHAAKS was tested. Which “phage ELISA signal ratio” value did it give?
The value was 24.1.

Target: T3, CAPNS1 1-268 EF-hand_8+EF-hand_5 …
Assay: as above
Procedure: as §1

Which “phage ELISA signal ratio” value does the source give for YQQDLVDFLWNDLYAF here?
Its value is 22.7.

These binders were tested against ARF3 1-181 Arf (domain begin residue: 1, domain end residue: 181), P61204 in the same assay as above.
ARF3 1-181 Arf (domain begin residue: 1, domain end residue: 181), P61204, sequence (P61204 whole entry): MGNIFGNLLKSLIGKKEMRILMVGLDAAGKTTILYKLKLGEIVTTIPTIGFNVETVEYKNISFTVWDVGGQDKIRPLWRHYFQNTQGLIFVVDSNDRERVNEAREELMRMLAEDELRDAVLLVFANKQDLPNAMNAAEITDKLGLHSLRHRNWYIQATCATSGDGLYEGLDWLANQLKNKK
Procedure: as §1

With DIYWGYHMTDFISQET as the binder, how does the “phage ELISA signal ratio” value read?
Its value is 15.3.

Target: T4, CAPN2 513-700 EF-hand_8 (domain begin …
Assay: as above
Procedure: as §1

With WDAFVNDFMHEWSTFK as the binder, how does the “phage ELISA signal ratio” value read?
Its value is 26.5.

Each binder was assayed against CBX3 109-173 Chromo_shadow (domain begin residue: 109, domain end residue: 173), Q13185 in the same assay as above.
CBX3 109-173 Chromo_shadow (domain begin residue: 109, domain end residue: 173), Q13185, sequence (Q13185 whole entry): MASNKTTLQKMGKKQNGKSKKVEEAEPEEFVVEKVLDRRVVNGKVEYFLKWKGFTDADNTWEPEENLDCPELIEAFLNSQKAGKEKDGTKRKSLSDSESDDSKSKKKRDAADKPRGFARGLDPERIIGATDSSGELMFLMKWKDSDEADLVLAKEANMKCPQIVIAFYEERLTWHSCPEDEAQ
Procedure: as §1

Which “phage ELISA signal ratio” value does the source give for IQKWMNFDDFATAVFH here?
Its value is 11.5.

These binders were tested against ARPC3 1-178 P21-Arc (domain begin residue: 1, domain end residue: 178), O15145 in the same assay as above.
Procedure: as §1

For VPEWWWQGWDPHHVVE, which “phage ELISA signal ratio” value is on record?
The value was 6.99.

Target: T5, ALDOA 1-364 Glycolytic (domain begin …
Assay: as above
Procedure: as §1

For WVQDTWGEGWSYTVQE, which “phage ELISA signal ratio” value is on record?
Its value is 20.2.
